Measurements published in PubChem BioAssay (NCI).
About 83,000 compounds went through this panel and 20% of them were active in at least one assay; those are over-represented in the sample as a whole.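 For each line, cells grew in 96-well plates with the test compound present at a single concentration for 48 hours.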 Activity calls are given as the source filed them. How the source made its calls: active means growth percent below 10; inactive means the rest.

Experiments:
Experiment in all cases: NCI-60 one-dose screen, 48 h (100 = growth as untreated, 0 = no growth, -100 = all killed)
Settings in all cases: 10 µM unless noted
[1] = system: DU-145 prostate
[2] = system: K-562 leukemia
[3] = system: MALME-3M melanoma
[4] = system: MDA-MB-231 breast
[5] = system: RXF 393 renal
[6] = system: SF-268 CNS
[7] = system: SF-295 CNS
[8] = system: SF-539 CNS
[9] = system: UACC-257 melanoma
[10] = system: M14 melanoma

Measured: growth

NC(=O)CC(NC(=O)COc1ccc(Cl)cc1Cl)C(=O)O (stereo not given)
inactive: [1] 104% | [2] 103% | [3] 105% | [4] 105% | [5] 108% | [6] 101% | [7] 100% | [8] 111% | [9] 107% | [10] 106%

Cc1nc2c(nnn2-c2ccccc2)c2nc(-c3ccccc3)oc(=O)c12
inactive: [1] 117% | [2] 106% | [3] 115% | [4] 109% | [5] 109% | [6] 108% | [7] 101% | [8] 97.7% | [9] 123% | [10] 102%

c1cc(C2CCCCC2)ccc1OCCCCCCN1CCNCC1
inactive: [1] 17.9% | [3] 52.7% | [4] 33.4% | [5] 32% | [6] 54.5% | [7] 73.1% | [8] 32.4% | [9] 73.1% | [10] 40.3%
active: [2] -42.1%

Cc1c(Cc2ccccc2)c(=O)oc2c(C)c(OCC(=O)n3nc(C#N)cc3N)ccc12
inactive: [1] 104% | [2] 102% | [3] 99.5% | [4] 103% | [5] 119% | [6] 97.1% | [7] 94.7% | [8] 99.3% | [9] 105% | [10] 96.3%

COc1cccc(NC(=O)NCCNc2nccc(-c3c(-c4ccc(F)cc4)nc4sccn34)n2)c1
inactive: [1] 76.9% | [2] 71.4% | [3] 140% | [4] 79.4% | [5] 88.5% | [6] 84.2% | [7] 103% | [8] 102% | [9] 119% | [10] 92.6%

COc1cc2c(c(OC)c1OC)C(=O)CC(c1cccc(C(=O)Nc3cccc(Br)c3)c1)O2 (stereo not given)
inactive: [1] 87% | [2] 49.8% | [3] 85% | [4] 63.7% | [5] 88.8% | [6] 73.6% | [7] 86.7% | [8] 86.8% | [9] 76.8% | [10] 73.1%

CCOC(=O)c1ccc2n1CCCc1cnc(NC(C)=O)nc1-2
inactive: [1] 111% | [2] 102% | [3] 110% | [4] 106% | [5] 96.6% | [6] 96.2% | [7] 100% | [8] 95.1% | [9] 115% | [10] 99.9%

CC(C)OCC1CO1 (stereo not given)
inactive: [1] 114% | [2] 109% | [3] 86.8% | [4] 107% | [5] 119% | [6] 99.9% | [7] 78.2% | [8] 95.1% | [9] 102% | [10] 102%

COc1ccc(C(O)(c2ccccc2)C(C(=O)O)c2ccccc2)cc1 (stereo not given)
inactive: [1] 118% | [2] 101% | [3] 107% | [4] 103% | [5] 121% | [6] 107% | [7] 118% | [8] 92.7% | [9] 127% | [10] 103%

COc1cc(-c2nn(-c3ccc(NC(=O)c4ccc(Cl)c(Cl)c4)cc3)cc2-c2ccncc2)ccc1Cl
inactive: [1] 82% | [2] 17% | [3] 111% | [4] 54.9% | [6] 67.6% | [8] 47.7% | [9] 110% | [10] 62.3%
active: [5] -55.1% | [7] -42.3%

O=P(OCCCl)(OCCCl)C(O)c1ccccc1Cl (stereo not given)
inactive: [1] 112% | [2] 96.6% | [3] 96.7% | [4] 108% | [5] 125% | [6] 103% | [7] 102% | [8] 98.1% | [9] 137% | [10] 105%

CC(=O)/C(=C/c1ccc(-c2ccccc2)cc1)C(=O)c1ccccc1
inactive: [1] 87.1% | [2] 64.2% | [3] 89.3% | [4] 92.5% | [5] 90.6% | [6] 85.9% | [7] 92.3% | [8] 85.1% | [9] 80.2% | [10] 79.8%

Nc1nc2c(c3cnccc13)C(c1cccc(Cl)c1)Cc1cnccc1-2 (stereo not given)
inactive: [1] 10.7% | [3] 62.4% | [6] 20.7% | [9] 60.2%
active: [2] 9.68% | [4] 8.99% | [5] 7.47% | [7] 8.34% | [8] -18.5% | [10] 1.08%

CC(C)(C)c1ccc([I+]c2ccc(C(C)(C)C)cc2)cc1
active: [1] -89.1% | [2] 1.42% | [3] -61.2% | [4] -30.3% | [5] 0.632% | [6] 1.36% | [9] 1.08% | [10] 2.73%
inactive: [7] 23.7% | [8] 21.2%

CCCCCCCCCCC1OC(C)CC(C)O1 (stereo not given)
inactive: [1] 104% | [2] 86.5% | [3] 98% | [4] 115% | [5] 103% | [6] 96% | [7] 109% | [8] 103% | [9] 113% | [10] 101%

COc1ccc2c(N)ncc(C#Cc3cc(C(=O)Nc4ccc(CN5CCN(C)CC5)c(C(F)(F)F)c4)cnc3C)c2c1
active: [1] -89.2% | [2] -63.4% | [3] -81.9% | [4] -85% | [5] -73.4% | [6] 6.51% | [8] -93.4% | [10] -78.1%
inactive: [7] 63% | [9] 27.4%

N#CC1=C(N2CCOCC2)NC2c3ccccc3Sc3ccccc3N2C1=N (stereo not given)
inactive: [1] 98.4% | [2] 117% | [3] 103% | [4] 98.7% | [5] 90.7% | [6] 91.8% | [7] 116% | [8] 89.7% | [9] 108% | [10] 98.9%

COc1ccc(-c2nc(Nc3nc4ccccc4[nH]3)nc(N)c2C#N)cc1
inactive: [1] 108% | [2] 97.2% | [3] 106% | [4] 91.9% | [5] 134% | [6] 99% | [7] 114% | [8] 97.2% | [9] 108% | [10] 99.5%

COC(=O)C1CC(=O)N(C(=O)Nc2ccc(Cl)cc2Cl)C1 (stereo not given)
inactive: [1] 114% | [2] 92.8% | [3] 108% | [4] 95.3% | [5] 120% | [6] 101% | [7] 96.7% | [8] 99.6% | [9] 96.6% | [10] 94.1%

C/C(=N\Nc1cccc(Cl)n1)c1ccccn1
active: [2] 6.59% | [7] 0.34% | [8] 1.72% | [9] 2.3% | [10] -23.8%
inactive: [1] 23.3% | [3] 21.6% | [4] 36.8% | [5] 24% | [6] 12.8%

COc1cc2ncnc(-n3ncc4cc(NC(=O)Nc5ccccc5)ccc43)c2cc1OC
inactive: [1] 10.5% | [2] 39.1% | [6] 21.7% | [7] 26.9% | [9] 28.7%
active: [3] -13.8% | [4] -8.14% | [5] -84.3% | [8] 0.968% | [10] 6.8%

Oc1ccccc1/C=N/N=C/c1c(O)ccc2ccccc12
inactive: [1] 96.9% | [2] 78.5% | [3] 91.3% | [4] 69.9% | [5] 109% | [6] 92.5% | [7] 98.1% | [8] 96.9% | [9] 98.2% | [10] 80%

CN(C)CCOC(=O)C(C)(C)C
inactive: [1] 122% | [2] 101% | [3] 105% | [4] 93.9% | [5] 102% | [6] 121% | [7] 108% | [8] 109% | [9] 92.5% | [10] 98.3%

COc1cc(-c2nn(-c3ccc(NC(=O)Nc4ccc(Cl)c(C(F)(F)F)c4)cc3)cc2-c2ccncc2)ccc1Cl
inactive: [1] 34% | [2] 13.2% | [3] 12.1% | [6] 21.7% | [8] 14.7%
active: [4] 7.76% | [5] -30.2% | [7] -7.8% | [9] -3.17% | [10] 1.7%

BrCCCOc1ccc(Oc2ccc(OCCCBr)cc2)cc1
inactive: [1] 116% | [2] 109% | [3] 117% | [4] 104% | [5] 80.8% | [6] 111% | [7] 116% | [8] 113% | [9] 90.4% | [10] 102%

COc1cc2ncnc(-n3ncc4cc(NC(=O)Nc5ccc(Cl)c(Cl)c5)ccc43)c2cc1OC
inactive: [2] 10.7%
active: [1] 1.5% | [3] -44.3% | [4] -74.3% | [5] -86.7% | [6] -34.8% | [7] -66.8% | [8] -70.6% | [9] -10.3% | [10] -41%

Cc1ccc(NC(=O)CCl)cc1Cl
inactive: [1] 111% | [2] 87.3% | [3] 78.7% | [4] 89.4% | [5] 102% | [6] 103% | [7] 81.2% | [8] 108% | [9] 90.5% | [10] 104%

Brc1ccc(-c2nc3ccccc3s2)cc1
inactive: [1] 108% | [2] 96.2% | [3] 95.8% | [4] 82.4% | [5] 96% | [6] 90% | [7] 98% | [8] 93.2% | [9] 117% | [10] 97.7%

O=C(CCl)NC1c2ccccc2Oc2ccccc21
inactive: [1] 65.5% | [2] 45.6% | [3] 74.1% | [4] 60.7% | [5] 80.1% | [6] 64.4% | [7] 81.2% | [8] 82.4% | [9] 63.6% | [10] 77.8%

N=C(c1ccccc1)N(Cc1ccccc1)Cc1ccccc1
inactive: [1] 111% | [2] 76.2% | [3] 93.8% | [4] 79.6% | [5] 85% | [6] 103% | [7] 59.2% | [8] 103% | [9] 94% | [10] 78%

CC1Cc2cc(F)ccc2-n2cccc21 (stereo not given)
inactive: [1] 106% | [2] 108% | [3] 101% | [4] 94% | [5] 136% | [6] 110% | [7] 104% | [8] 101% | [9] 101% | [10] 111%

O=C(N/N=C\c1ccc(Cl)cc1)C(=O)N/N=C\c1ccc(Cl)cc1
inactive: [1] 123% | [2] 95.2% | [3] 89.6% | [4] 91.3% | [5] 118% | [6] 120% | [7] 96.8% | [8] 99.5% | [9] 108% | [10] 103%

COc1ccc(-c2nc(SCC(C)C)nc(Nc3ccc(C)cc3)c2C#N)cc1
inactive: [1] 85.9% | [2] 68.8% | [3] 74.3% | [4] 68.4% | [5] 88.2% | [6] 85.3% | [7] 64.4% | [8] 63.5% | [9] 103% | [10] 88.8%

CCOC(=O)c1c(C)oc2ncnc(Nc3ccc(C(=O)NCCc4ccccc4)cc3)c12
inactive: [1] 82.1% | [2] 89% | [3] 89.5% | [4] 85.7% | [5] 71.8% | [6] 74.1% | [7] 90.4% | [8] 58.9% | [9] 79.7% | [10] 81.3%

CC(=O)Nc1nc(C)c(C(=O)N/N=C/N2CCCCC2)s1
inactive: [1] 137% | [2] 137% | [3] 119% | [4] 111% | [5] 112% | [6] 111% | [7] 127% | [8] 99.3% | [9] 120% | [10] 111%

COc1cc(-c2nn(-c3ccc(NC(=O)c4ccc(Cl)c(C(F)(F)F)c4)cc3)cc2-c2ccncc2)ccc1Cl
inactive: [1] 45.2% | [3] 14.9% | [6] 43.8% | [8] 13% | [9] 54.2%
active: [2] 8.48% | [4] 3.94% | [5] -56.3% | [7] -33.2% | [10] -44.3%
